Screens as filed in PubChem BioAssay.
An excerpt weighted towards active compounds, which were near 2.7% of everything screened.
PAX8 reporter – PAX8 transcriptional activity inhibition | actives 1.2% (n = 360,000) | inhibition, % at 12.6 µM | RMG-I TPO-luciferase reporter, SteadyGlo, 24 h;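 active = mean replicate inhibition at least 60% with every replicate also reaching 60%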;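 note: luciferase light reporting Pax8 driven TPO promoter activity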
PGC1a acetyl inh – lowers PGC1a acetylation signal in U2OS cells; AlphaScreen anti-acetyl-lysine; with virally co-expressed GCN5 acetyltransferase; inhibition, % at 15.6 µM; actives 0.17% (n = 350,000);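 active = every replicate shows inhibition of at least 40%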
Env fusion inh – inhibitors of HIV Env-mediated cell fusion; inhibition, % at 12.3 µM; HeLa-JRFL Env/CEM21 cell fusion, luciferase; actives 1.1% (n = 360,000);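 active = mean replicate inhibition score of at least 50 and every replicate individually at or above 50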
CFTR F508del cor – correctors of CFTR F508del function in bronchial epithelial cells; actives 0.36% (n = 350,000); activity (quench increase), % at 7.58 µM; CFBE cells, YFP halide quenching; stimulated with forskolin plus potentiator P3; % fluorescence drop versus neutral controls; AID 720511;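 active = mean added fluorescence quench of at least 8% versus neutral control, with both replicates also reaching 8%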;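 note: cells transiently co-express mutant CFTR-F508del with the halide-sensitive YFP; corrector assay measuring rescue of mutant channel to the surface after 24 h compound exposure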
GSIS activator – GLuc luminescence reporter in INS-1E cells, primary screen for activators of glucose-dependent secretion of insulin | INS-1E GLuc reporter insulin secretion, 2-3 h | activation, % at 16.6 µM | actives 0.61% (n = 370,000) | AID 743287;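 active = lowest replicate activation of at least 40%, so every replicate reaches that level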
EWS-Fli inh – inhibitors of EWS/Fli oncoprotein transcriptional activity; A673 NR0B1-luciferase reporter, viability-normalised; inhibition, % at 12.6 µM; actives 0.67% (n = 350,000);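 active = mean inhibition of at least 50% after viability correction, with every replicate also passing that limit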;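 note: firefly luciferase signal divided by Alamar Blue viability fluorescence both relative to DMSO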
Numbers stand for hits.

Screening CC(C)CNC(=O)c1ccccc1SCC(=O)NC12CC3CC(CC(C3)C1)C2 returned PAX8 reporter inactive, Env fusion inh 64 and GSIS activator inactive.
For CCCC#Cc1ccc2c(c1)O[C@@H](CN(C)C(=O)c1ccccc1)[C@H](C)CN([C@@H](C)CO)S2(=O)=O the results were PGC1a acetyl inh inactive, Env fusion inh inactive, CFTR F508del cor inactive, GSIS activator inactive and EWS-Fli inh inactive.
For CCCOc1ccc(Cn2cnc3ccccc32)cc1 the results were PGC1a acetyl inh inactive, Env fusion inh 60 and GSIS activator inactive.
Screening O=C(Cc1ccccn1)NCC[C@H]1CC[C@H](NC(=O)Nc2ccc(C(F)(F)F)cc2)[C@@H](CO)O1 returned PAX8 reporter inactive, PGC1a acetyl inh inactive, Env fusion inh inactive, CFTR F508del cor inactive, GSIS activator inactive and EWS-Fli inh inactive.
COC1(OC)C=CC(=O)C=C1NC(=O)c1ccccc1OC(C)=O was read as PAX8 reporter 69, Env fusion inh inactive, CFTR F508del cor inactive, GSIS activator inactive and EWS-Fli inh 55.
`CCC(C)N(CCNC(=O)c1ccc2c(c1)NC(=O)c1ccccc1S2)C1CCCCC1` (stereo not given) gave PAX8 reporter inactive, PGC1a acetyl inh inactive, Env fusion inh 79, CFTR F508del cor inactive and GSIS activator inactive.
`CCCNC(=O)Nc1ccc2c(c1)C(=O)N(C)C[C@@H](OC)[C@H](C)CN(Cc1ccc(-c3ccccn3)cc1)[C@H](C)CO2` gave PGC1a acetyl inh inactive, Env fusion inh inactive, CFTR F508del cor inactive, GSIS activator inactive and EWS-Fli inh inactive.
For COC(=O)C[C@@H]1CC[C@@H]2[C@H](COC[C@H](O)CN2C(=O)Nc2ccccc2OC)O1 the results were PAX8 reporter inactive, PGC1a acetyl inh inactive, Env fusion inh inactive, CFTR F508del cor inactive, GSIS activator inactive and EWS-Fli inh inactive.
Screening Cc1cc(C(=O)Nc2cccc3c2O[C@H](CN(C)C(=O)Nc2cccc4ccccc24)[C@@H](C)CN([C@@H](C)CO)C3=O)n(C)n1 returned PAX8 reporter inactive, PGC1a acetyl inh inactive, Env fusion inh inactive, CFTR F508del cor inactive, GSIS activator inactive and EWS-Fli inh inactive.
`C[C@@H]1CN([C@H](C)CO)C(=O)c2cc(NC(=O)NC3CCCCC3)ccc2O[C@@H](C)CCCCO[C@H]1CN(C)Cc1ccc2c(c1)OCO2` gave PAX8 reporter inactive, PGC1a acetyl inh inactive, Env fusion inh inactive, CFTR F508del cor inactive, GSIS activator inactive and EWS-Fli inh inactive.
Screening CCOCCCNc1nc2c(c(=O)n(C)c(=O)n2C)n1CCCc1ccccc1 returned PAX8 reporter inactive, PGC1a acetyl inh 40.3 and Env fusion inh inactive.
`Cc1ccc(-c2cccc(-c3cc(=O)oc4ccc(C(C)(C)C)cc34)c2)cc1` gave PAX8 reporter inactive, PGC1a acetyl inh inactive, Env fusion inh inactive, CFTR F508del cor 8.7, GSIS activator inactive and EWS-Fli inh inactive.
For Cc1ccc2[nH]c3c(c2c1)CCNC3=O the results were PAX8 reporter inactive, PGC1a acetyl inh inactive, Env fusion inh inactive, CFTR F508del cor inactive, GSIS activator inactive and EWS-Fli inh inactive.
CCOc1ccc2oc(C(=O)N(C)CC(=O)Nc3ccc(OCC)c(OCC)c3)c(C)c2c1 was read as PAX8 reporter inactive, PGC1a acetyl inh inactive, Env fusion inh inactive, CFTR F508del cor inactive, GSIS activator inactive and EWS-Fli inh inactive.
C[C@H](CO)N1C[C@H](C)[C@@H](CN(C)C(=O)Nc2ccc(C(F)(F)F)cc2)OCCCC[C@H](C)Oc2ccc(NS(=O)(=O)c3ccc(Cl)cc3)cc2C1=O was read as PAX8 reporter 69.3, PGC1a acetyl inh inactive, Env fusion inh inactive, CFTR F508del cor inactive, GSIS activator inactive and EWS-Fli inh inactive.
Screening COc1ccccc1S(=O)(=O)N(C)C[C@@H]1Oc2cc(C#CCC(C)C)ccc2S(=O)(=O)N([C@H](C)CO)C[C@H]1C returned PGC1a acetyl inh inactive, Env fusion inh inactive, CFTR F508del cor inactive, GSIS activator inactive and EWS-Fli inh inactive.
`COc1ccc(CCNC(=O)CCc2ccccc2)cc1OC` gave PAX8 reporter inactive, PGC1a acetyl inh inactive, Env fusion inh inactive, CFTR F508del cor inactive, GSIS activator 60 and EWS-Fli inh inactive.
COc1ccc(CCNC(=O)CSc2n[nH]c(N)n2)cc1OC was read as PAX8 reporter inactive, PGC1a acetyl inh inactive, Env fusion inh inactive, CFTR F508del cor inactive, GSIS activator 86 and EWS-Fli inh inactive.
Screening Nc1nc(F)nc2c1ncn2[C@@H]1O[C@H](CO)[C@@H](O)[C@@H]1O returned PAX8 reporter inactive, PGC1a acetyl inh inactive, Env fusion inh 62.4, CFTR F508del cor inactive, GSIS activator inactive and EWS-Fli inh inactive.
Screening CC1(C(=O)NCc2ccc3c(c2)OCO3)CCN1Cc1csc2ccccc12 (stereo not given) returned PAX8 reporter inactive, PGC1a acetyl inh inactive, Env fusion inh 98, CFTR F508del cor inactive, GSIS activator inactive and EWS-Fli inh inactive.
